aDG glyco up: alpha-DG glycosylation activation; Pro5-aDG cells, alpha-DG glycosylation AlphaScreen (IIH6); 0% Pro5, 100% B10-LARGE cell signal; AID 624168; hit rate 0.22% among 360,000; activation, % at 10 µM;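 active = activation of at least 8% versus controls, or a plate z-score of at least 8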;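 note: Pro5 are CHO cells carrying HIG-tagged alpha-DG that lacks glycosylation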
Cardio protect: myocardial damage modulation in H9c2 cells | H9c2 cardiomyocytes, H2O2 injury protection, ATPLite, 2 h | protection from H2O2 cell death, % at 20 µM | hit rate 0.63% among 360,000;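 active = compounds giving at least 50% protection of heart cells from peroxide-induced death in the single-dose screen, raw or plate-pattern-corrected value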;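 note: 0% = DMSO wells with peroxide and 100% = DMSO wells without peroxide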
PfG6PD inh: PfG6PD (Plasmodium falciparum) enzyme inhibition | PfGluPho enzyme, NADPH resazurin-diaphorase fluorescence | hit rate 0.78% among 350,000 | inhibition, % at 20 µM;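 active = inhibition reaching at least a set limit at 20 µM in the primary screen, cut at about 59% in these data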;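 note: 0% = DMSO wells with substrate and 100% = DMSO wells lacking glucose-6-phosphate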
CRFR2-BP ag: CRF-BP/CRF-R2 complex agonism; hit rate 0.46% among 350,000; activation, % at 13.2 µM; HEK293 CRF-R2/CRF-BP, calcium dye fluorescence (FLIPR); percent of saturating CRF peptide response;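 active = activation of at least 50%, plus an integration ratio under a set limit after plate pattern correction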;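 note: plate controls were neutral control wells without compound for no effect and CRF at EC100 for full effect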
FAS TE block: blocks the thioesterase domain of human fatty acid synthase; inhibition, % at 15 µM; P49327; hit rate 0.67% among 360,000; AID 602261; recombinant FAS-TE, OMFH fluorogenic substrate, fluorescence endpoint;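 active = compounds whose normalised, plate-corrected inhibition of enzyme fluorescence in the single-dose primary screen is 50% or more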;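 note: 0% = DMSO with enzyme and 100% = substrate without enzyme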
CRFR2-BP antag: antagonists of CRF-binding protein/CRF-R2 receptor complex; inhibition, % at 11.8 µM; hit rate 0.59% among 350,000; AID 588475; HEK293 CRF-R2/CRF-BP, CRF-induced calcium fluorescence;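 active = inhibition of the ligand-induced calcium signal above about 50% at the single tested concentration, limit read from the data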
* marks the source's active call; other numbers are inactive results; . = no result given. Hits are enriched below; roughly 3.2% of the tested compounds scored in any of these assays.

SMILES	aDG glyco up	Cardio protect	PfG6PD inh	CRFR2-BP ag	FAS TE block	CRFR2-BP antag
CC(C)(C)OC(=O)C[C@H]1C/C=C\C[C@@H](CC(=O)NCCO)C(=O)N[C@H](C(C)(C)C)COC1=O	0	2	17	1	-7	5
O=C1c2cccc3c(N4CCCCC4)ccc(c23)C(=O)N1CCO	0	-16	5	118*	-59	-154
COc1ccc(N2CC(C(=O)N3CCN(c4ccccc4)CC3)CC2=O)cc1 (stereo unspecified)	0	0	-2	-2	-5	8
Cn1c(=O)c2[nH]c(NN=Cc3ccc(Br)cc3)nc2n(C)c1=O	-1	58*	7	4	-4	-14
c1ccc(-c2nnc(-c3ccccn3)c(-c3ccccn3)n2)nc1	0	-1	-2	1	-7	-3
O=C(CSc1nc(-c2ccc(F)cc2)cc(C(F)(F)F)n1)Nc1ccc2c(c1)OCO2	0	-9	-6	-5	0	3
CCCCN(C)CCN1C(=O)C2C(C(=O)Nc3cccc(OC)c3)C3C=CC2(O3)C1C(=O)NC1CCCCC1C (stereo unspecified)	0	-2	-23	-2	-3	6
C=CCn1c(COc2ccccc2)nnc1SC(C)C(=O)N/N=C/c1cc(Cl)ccc1O (stereo unspecified)	1	67*	-45	0	45	-14
CCN(CC)c1ncnc2c1ncn2[C@H]1CN(Cc2ccc(-c3ccccc3)cc2)C[C@@H](CO)O1	1	2	.	.	7	.
CC(C)(C)NC(=O)C(c1c[nH]c2ccccc12)N(C(=O)Cn1nnc(-c2ccc(Cl)cc2)n1)c1ccccc1F (stereo unspecified)	0	-10	18	1	45	0
O=C(NCc1cccs1)C1C(=O)Nc2ccccc2C(=O)N1Cc1ccccc1 (stereo unspecified)	0	.	.	.	.	.
Cc1ccc(/C=C(\C#N)C(=O)N2CCCC2)c(C)c1	0	-5	-13	2	-1	-6
COc1ccc(C=Cc2ccc3ccccc3n2)c(OC)c1	0	-9	56	80*	12	-7
Cc1ccc(S(=O)(=O)N2CCN(C(=O)COc3ccc(C)nc3[N+](=O)[O-])CC2)c(C)c1	0	10	9	-1	6	78*
NS(=O)(=O)c1ccc(N=Cc2c(O)n(-c3nccs3)c(=O)c3ccccc23)cc1	0	52*	7	-2	-5	4
CCOc1ccc(CCNC(=O)C2CCCN(S(=O)(=O)N3CCCCC3)C2)cc1OCC (stereo unspecified)	0	1	.	.	0	.
CC(C)(Oc1ccc(Cl)cc1)C(=O)NC1CC1	0	6	-2	0	-2	6
COc1ccc(NC(=O)c2ccc(-c3ccc(C)c4ccccc34)o2)cc1	0	-4	30	1	26	3
CS(=O)(=O)c1ccc(-c2cnc3c(NC=O)cc(-c4ccsc4)cn23)cc1	0	81*	.	.	5	.
COc1ccc(C(=O)Nc2ccc(NC(=O)Cc3ccccc3)cn2)cc1	0	9	1	-1	-5	11
CC(C)(C)OC(=O)NCCCCCNC(=O)c1[nH]cnc1C(=O)Nc1cc(Br)ccc1F	1	64*	13	4	18	-5
COc1cccc(C(=O)CSc2nnc(-c3cc(OC)c(OC)c(OC)c3)o2)c1	0	58*	3	1	24	9
Cc1ccc(NC(=O)c2ncn(CCCNCC3CCCO3)n2)cc1C (stereo unspecified)	0	17	-9	-1	-13	81*
O=C(COc1ccc(F)cc1Cl)Nc1nc(-c2ccccn2)cs1	1	61*	.	.	2	.
O=C(Nc1ccccn1)c1ccc2c(c1)S(=O)(=O)c1ccccc1C2=O	1	14	12	-4	0	-2
SMILES	aDG glyco up	Cardio protect	PfG6PD inh	CRFR2-BP ag	FAS TE block	CRFR2-BP antag
CCc1nnc(NS(=O)(=O)c2ccc(NC(=S)NC(=O)/C=C/c3ccc(C(C)C)cc3)cc2)s1	0	-4	-21	14	51*	18
O=C(/C=C/[C@H]1O[C@@H](n2ccc(=O)[nH]c2=O)[C@H](O)[C@@H]1O)NC1CCN(Cc2ccccc2)C1 (stereo partly specified)	0	7	.	.	-13	.
COc1cc(SC)ccc1C(=O)Nc1ncc(C)s1	0	-27	20	0	3	105*
O=C(COC(=O)c1ccc(S(=O)(=O)NCc2ccco2)cc1)Nc1ncc(Cl)cc1Cl	0	8	6	1	-6	8
c1ccc(C[n+]2csc3ccccc32)cc1	0	-2	62*	-4	-9	-22
O=C(Cc1ccc(-n2cccc2)cc1)N1CCN(c2ccccc2F)CC1	1	-11	5	-4	11	53*
CC(C)N(C(C)C)S(=O)(=O)c1ccc(N2CCc3ccccc3C2)nc1	0	-4	31	2	46	-21
O=C(c1ccc(Br)o1)N1CCN(c2ccc3nnc(-c4ccccc4)n3n2)CC1	0	81*	3	-1	4	-3
CN1C(=O)c2cccc3c(Cl)ccc(c23)C1=O	0	4	0	-2	8	-4
COC(=O)c1ccc(COc2ccc(/C=N/NC(N)=S)cc2)o1	0	0	4	-5	-1	13
CC(=O)OC1C2CCC1C([N+]1(C)CCCCC1)CC2 (stereo unspecified)	0	4	6	1	-6	2
O=C(O)C(Cc1ccc(O)cc1)N1C(=O)C2CCCCC2C1=O (stereo unspecified)	0	5	-3	1	-3	-1
COc1cc(C(=O)N/N=C/c2sc(N3CCOCC3)nc2-c2ccccc2)cc(OC)c1OC	0	66*	-15	1	-1	-12
Cc1cc(NC(=O)Cc2ccccc2)ccc1NC(=O)c1cccs1	0	-1	-16	-3	1	57*
O=C(N/N=C\c1ccc([N+](=O)[O-])s1)c1cncc(Br)c1	7	-6	5	1	-3	-5
O=C(CSc1nnc(-c2ccccc2F)o1)N1CCNC1=O	0	5	-9	0	-7	2
Cc1ccc2nc(-c3ccccc3)cc(C(=O)NNC(=O)c3csc(N4CCOCC4)n3)c2c1	0	58*	-28	-1	7	-10
CC(C)CC1C(C#N)=C(N)SC(N)=C1C#N	0	-10	12	50*	-77	-56
COc1cc(/C=C(\C#N)c2nc3ccccc3o2)ccc1O	0	-4	-21	155*	-34	-97
